Consider five compounds from PubChem BioAssay.

Calls of active or inactive are those of the source. Unless noted, the rule behind the calls is not given here.

A short description of assay [1]: compound effects on lung adenocarcinoma cell viability – A549, calcein-AM fluorescence, 48 h, basal, profiling panel (AID 1162). Note: test concentration not given here. Conditions: higher = more signal.
A short description of assay [2]: compound effects on differentiated 3T3-L1 adipocyte viability – cell-based, 3T3-L1 adipocytes, calcein-AM fluorescence, 48 h, basal, profiling panel (AID 1163). Note: test concentration not given here. Conditions: 3T3-L1 adipocytes viability, higher = more signal.
Assay [3] can be described thus: compound effects on hepatocellular carcinoma cell viability – HepG2, calcein-AM fluorescence, 48 h, basal, profiling panel (AID 1164). Note: test concentration not given here. Conditions: higher = more signal.
Assay [4] can be described thus: compound effects on multiple myeloma cell viability – MM1S, calcein-AM fluorescence, 48 h, basal, profiling panel (AID 1165).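 Note: viability of MM1S multiple myeloma cells under basal unstimulated conditions; test concentration not given here.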 The note with it: higher = more signal.
Assay [5] can be described thus: calcein-AM signal in unstimulated myeloma cells – cell-based, calcein-AM fluorescence, 48 h, PK04 Diversity Set, profiling panel (AID 1166).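 Note: cells grown under basal conditions without added stimulus; test concentration not given here.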 The note with it: RPMI8226 myeloma viability, higher = more signal.
Assay [6] is described as follows: JC-1 mitochondrial signal, unstimulated HepG2 cells – cell-based, JC-1 fluorescence, 24 h, 100 nL compound, profiling panel (AID 1167). Note: test concentration not given here. Conditions: HepG2 mitochondrial potential, higher = more signal.
Assay [7] in a line: JC-1 mitochondrial signal, unstimulated adipocytes – cell-based, JC-1 fluorescence, 3T3-L1 adipocytes, 24 h, 100 nL compound, profiling panel (AID 1168). Note: test concentration not given here. The note with it: JC-1 mitochondrial fluorescence, higher = more signal, called active from +8 up or from −8 down.
The nature of assay [8]: JC-1 mitochondrial signal, unstimulated myeloma cells – cell-based, JC-1 fluorescence, RPMI8226, 24 h, 100 nL compound, profiling panel (AID 1169). Note: test concentration not given here. Conditions: JC-1 mitochondrial potential fluorescence, higher = more signal.
Assay [9] in a line: JC-1 mitochondrial signal, unstimulated MM1S myeloma – cell-based, JC-1 fluorescence, 24 h, 100 nL compound, profiling panel (AID 1170). Note: test concentration not given here. The note with it: MM1S mitochondrial potential, higher = more signal.
Assay [10] can be described thus: resazurin metabolic signal in A549 cells – cell-based, resazurin fluorescence, 24 h, PK04 Diversity Set, profiling panel (AID 1171). Note: test concentration not given here. The note with it: A549 viability, higher = more signal, called active from +8 up or from −8 down.
Assay [11] in a line: resazurin metabolic signal in HepG2 cells – cell-based, resazurin fluorescence, 24 h, PK04 Diversity Set, profiling panel (AID 1172). Note: test concentration not given here. Conditions: HepG2 viability, higher = more signal.
A short description of assay [12]: budding yeast growth changes without added modifier – OD600, strain BY4716, 24 h, basal condition, primary screen (AID 1173). Conditions: S. cerevisiae BY4716 growth, OD600, 24 h; higher = more signal, called active from +8 up or from −8 down.
A short description of assay [13]: viability profiling in MM1S myeloma cells – cell-based, resazurin fluorescence, basal, 24 h, PK04 Diversity Set, profiling panel (AID 1174). Note: test concentration not given here. Conditions: higher = more signal, called active from +8 up or from −8 down.
Assay [14] deals with Dihydroorotate dehydrogenase (quinone), mitochondrial (Plasmodium falciparum (isolate 3D7)) (UniProt Q08210). In words: inhibition of P. falciparum DHODH – biochemical, C-terminal His tag, absorbance 600 nm, primary screen (AID 1175).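 Note: recombinant parasite enzyme with a five histidine tag at its C terminus; test concentration not given here.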 Conditions: PfDHODH enzyme, DCIP absorbance 600 nm; higher = more signal, called active from +8 up or from −8 down.
Sequence of Dihydroorotate dehydrogenase (quinone), mitochondrial (Plasmodium falciparum (isolate 3D7)) (Q08210 whole entry, looked up): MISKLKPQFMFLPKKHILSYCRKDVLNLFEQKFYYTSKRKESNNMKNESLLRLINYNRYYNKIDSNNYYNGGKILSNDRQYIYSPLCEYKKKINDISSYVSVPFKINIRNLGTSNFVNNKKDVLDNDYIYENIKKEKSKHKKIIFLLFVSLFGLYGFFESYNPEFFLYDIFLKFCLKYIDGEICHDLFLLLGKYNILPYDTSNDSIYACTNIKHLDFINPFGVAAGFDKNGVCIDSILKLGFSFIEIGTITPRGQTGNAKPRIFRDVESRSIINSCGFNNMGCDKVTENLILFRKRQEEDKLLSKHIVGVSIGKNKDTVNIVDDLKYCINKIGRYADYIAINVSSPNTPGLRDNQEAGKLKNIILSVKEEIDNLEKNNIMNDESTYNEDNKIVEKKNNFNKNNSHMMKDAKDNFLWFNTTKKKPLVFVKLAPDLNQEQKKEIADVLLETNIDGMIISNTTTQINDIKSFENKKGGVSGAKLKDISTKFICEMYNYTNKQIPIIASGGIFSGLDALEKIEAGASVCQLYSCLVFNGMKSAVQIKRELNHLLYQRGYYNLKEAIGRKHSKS
Assay [15] can be described thus: inhibition of PAO1 biofilm formation – strain PAO1, LB-PBS medium, absorbance 600 nm, primary screen (AID 1176). Note: test concentration not given here. The note with it: P. aeruginosa PAO1 growth/biofilm, A600, 12 h; higher = more signal.
Assay [16] can be described thus: growth modulation of vineyard yeast isolate – strain RM11-1a, OD600, basal, 24 h, primary screen (AID 1177).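 Note: cultures grown under basal conditions with no added stressor; test concentration not given here.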 Conditions: S. cerevisiae RM11-1a growth, OD600, 24 h; higher = more signal, called active from +8 up or from −8 down.
Assay [17] is described as follows: growth of efflux-deficient E. coli DRC39 – strain DRC39, OD650, 24 h, E. coli filamentation inducers, primary screen (AID 1178).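 Note: growth measured as culture turbidity by optical density at 650 nm; test concentration not given here.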 Conditions: E. coli DRC39 acrAB, higher = more signal, called active from +8 up or from −8 down.
A short description of assay [18]: growth of efflux-deficient E. coli DRC39 – strain DRC39, OD650, 48 h, E. coli filamentation inducers, primary screen (AID 1179).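 Note: screen aims at cell division blockers that make cells filament.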 Conditions: E. coli DRC39 delta-acrAB growth, higher = more signal, called active from +8 up or from −8 down.
The nature of assay [19]: viability profiling in RPMI8226 myeloma cells – cell-based, resazurin fluorescence, basal, 24 h, PK04 Diversity Set, profiling panel (AID 1180).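 Note: RPMI8826 multiple myeloma cell line at 5000 cells per well; test concentration not given here.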 Conditions: higher = more signal.
In assay [20] the target is E3 ubiquitin-protein ligase XIAP (Homo sapiens) (UniProt P98170). Briefly: small molecules binding XIAP protein – biophysical, small-molecule microarray, fluorescence 635 nm, primary screen (AID 1181).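 Note: score merges 667 nm emission and signal to noise over triplicate slides.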 The note with it: higher = more signal.
Sequence of E3 ubiquitin-protein ligase XIAP (Homo sapiens) (P98170 whole entry, looked up): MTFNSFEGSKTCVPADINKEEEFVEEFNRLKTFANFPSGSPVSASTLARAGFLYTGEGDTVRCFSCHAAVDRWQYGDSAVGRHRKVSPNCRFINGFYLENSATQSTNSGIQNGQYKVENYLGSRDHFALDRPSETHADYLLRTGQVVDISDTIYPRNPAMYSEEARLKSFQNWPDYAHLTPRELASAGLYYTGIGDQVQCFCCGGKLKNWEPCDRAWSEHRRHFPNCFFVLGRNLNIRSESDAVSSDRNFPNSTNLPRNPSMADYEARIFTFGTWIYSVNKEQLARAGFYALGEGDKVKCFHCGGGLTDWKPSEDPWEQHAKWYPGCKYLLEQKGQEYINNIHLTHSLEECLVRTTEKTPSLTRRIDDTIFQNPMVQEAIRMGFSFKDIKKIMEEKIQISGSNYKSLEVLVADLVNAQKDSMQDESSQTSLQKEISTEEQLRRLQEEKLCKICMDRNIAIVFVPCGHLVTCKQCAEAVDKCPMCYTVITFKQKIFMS

For the compound `O=C1c2ccccc2[C@@]2(Cc3ccccc3N(CC(F)(F)F)C2=O)[C@H](c2ccc(CO)cc2)N1Cc1ccccc1`, the z-score was -0.293 in assay [1]; 1.21 in [2]; -1.13 in [3]; 0.191 in assay [4]; -2.24 in [5]; -0.631 in assay [6]. Moreover, the z-score in assay [7] was -2.33 (inactive); in assay [8], 0.928; in [9], -1.09; in [10], -0.279 (inactive); in assay [11] it was -0.584; in assay [12] it was 0.714 (inactive). Also, the z-score was -0.0925 (inactive) in assay [13]; 0.118 (inactive) in assay [15]; -0.224 (inactive) in [16]; 0.117 (inactive) in assay [17]; -1.66 (inactive) in assay [18]; -0.341 in assay [19]. The composite z-score in [14] was -17.8 (active); in assay [20], -0.231.
On to `CCCCN1CC=CC23O[C@@H]4/C=C\CCC(C)OC(=O)C4[C@H]2C(=O)N(CCO)[C@@H]3C1=O` (stereo not given in full), for which the z-score in assay [1] is -0.266; in [2] it was 0.555; in assay [3] it was -0.406; in [4], -0.0157; in [5], -1.19; in assay [6] it was 0.0609. The z-score was -0.0386 (inactive) in [7]; 0.881 in [8]; 0.213 in assay [9]; 0.265 (inactive) in assay [10]; 1 in assay [11]; 0.256 (inactive) in [12]. Besides, the z-score is 0.498 (inactive) in assay [13]; 0.0279 (inactive) in [15]; -0.348 (inactive) in assay [16]; 0.32 (inactive) in assay [17]; -0.178 (inactive) in assay [18]; 0.82 in [19]. Also, the composite z-score was -0.252 (inactive) in assay [14] and 0.0026 in assay [20].
For `COc1ccc(CCNC(=O)[C@@]2(C)c3ccccc3C(=O)N(Cc3ccc(OC(F)(F)F)cc3)[C@H]2c2ccc(CO)cc2)cc1`, the z-score was 0.109 in assay [1]; 0.965 in assay [2]; -0.0665 in assay [3]; -2.23 in assay [4]; -2.3 in [5]; 2.56 in [6]. Moreover, the z-score is 0.434 (inactive) in assay [7]; -0.114 in assay [8]; 0.0946 in assay [9]; 2.43 (inactive) in assay [10]; 1.4 in [11]; -0.553 (inactive) in assay [12]. The z-score in assay [13] is 0.979 (inactive); in [15], 1.05 (inactive); in [16], 0.362 (inactive); in assay [17], 0.0466 (inactive); in [18], -0.657 (inactive); in assay [19], 1.3. Besides, the composite z-score in assay [14] is -0.0074 (inactive); in [20], -0.031.
In the case of `O=C1O[C@H](c2ccccc2)[C@H](c2ccccc2)N2[C@H]1[C@@H](C(=O)N1CCCCCCC1)[C@]1(C(=O)Nc3ccc(C#CCCO)cc31)[C@H]2c1ccc(O)cc1`, the z-score was 1.53 in assay [1]; 0.0496 in assay [2]; 1.22 in assay [3]; -0.149 in [4]; 0.0392 in [5]; 0.638 in assay [6]. In addition, the z-score in assay [7] was 0.547 (inactive); in [8], -0.146; in [9], -0.979; in assay [10], 0.798 (inactive); in [11], 0.546; in [12], 0.206 (inactive). Moreover, the z-score is 1.33 (inactive) in [13]; 0.93 (inactive) in assay [15]; 0.66 (inactive) in assay [16]; 0.783 (inactive) in [17]; 0.721 (inactive) in assay [18]; 0.838 in assay [19]. Besides, the composite z-score in assay [14] is -0.328 (inactive); in [20], 2.21.
Take `COc1cc2c(cc1O)C(C)N(Cc1sc3ccccc3c1Cl)CC2` (stereo not given): the z-score in [1] is 0.0824; in assay [2] it was -0.0046; in assay [3] it was -0.0238; in assay [4], 0.141; in assay [5], 0.624; in assay [6], -1.08. Also, the z-score is -0.632 (inactive) in assay [7]; 0.838 in assay [8]; -0.995 in assay [9]; -0.205 (inactive) in [10]; 0.311 in assay [11]; -0.961 (inactive) in [12]. Besides, the z-score in assay [13] is 0.0446 (inactive); in assay [15], 0.668 (inactive); in assay [16], -0.123 (inactive); in assay [17], 1.14 (inactive); in assay [18], 0.717 (inactive); in assay [19], -0.0875. Further, the composite z-score is -2.64 (inactive) in assay [14] and -0.148 in assay [20].
